{"source": "PubChem BioAssay", "key": {"[1]": {"experiment": "viability loss in pontine glioma line – cell-based, SU-DIPG-XXV, MIPE5.0, CellTiter-Glo, qHTS, dose response (AID 1347065; cut-off not given, nearly all actives have AC50 up to about 26 µM;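 note: cells exposed to compound for 48 hours before ATP readout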)", "settings": "CellTiter-Glo ATP luminescence"}, "[2]": {"experiment": "JHH-DIPG-1 glioma cell viability, MIPE5.0 library, CellTiter-Glo luminescence, qHTS (AID 1347067; cut-off not given, nearly all actives have AC50 up to about 26 µM;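 note: cells exposed to compound for 48 hours before readout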)", "settings": "JHH-DIPG-1 glioma viability, CellTiter-Glo ATP luminescence"}, "[3]": {"experiment": "growth inhibition of DIPG cells – cell-based, MIPE5.0 library, qHTS (AID 1347068; cut-off not given, nearly all actives have IC50 up to about 30 µM)", "settings": "SU-DIPG-XXV viability"}, "[4]": {"experiment": "growth inhibition, single agent or in combination, cell-based, chromothripsis tumors, cisplatin or BGB combos (AID 1671449);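 note: cells exposed for 96 hours; 0% = vehicle DMSO and 100% = killing by high DMSO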", "settings": "LFS_MB_P medulloblastoma cells"}, "[5]": {"experiment": "growth inhibition, single agent and combos, cell-based, chromothripsis tumors, cisplatin or BGB combos (AID 1671450);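 note: cells exposed to compound for four days; 0% = vehicle DMSO and 100% = cell killing by high DMSO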", "settings": "HDN33 neuroblastoma cells, stronger effect = higher value"}, "[6]": {"experiment": "growth inhibition, single agents and combos, ICB984, cell-based, cisplatin or BGB combos, synergistic combos for chromothripsis tumors (AID 1671451; call rule not given here;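 note: cells exposed for 96 hours before readout; 0% = vehicle DMSO and 100% = killing by high DMSO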)", "settings": "ICB984 medulloblastoma cells, drug combinations, stronger effect = higher value"}, "[7]": {"experiment": "growth inhibition, single agents and combos, LFS_MB_1R, cell-based, cisplatin or BGB combos, synergistic combos for chromothripsis tumors (AID 1671452);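 note: cells exposed for 96 hours before readout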", "settings": "LFS_MB_1R medulloblastoma cells, stronger effect = higher value"}, "[8]": {"experiment": "growth inhibition, single agents and combos, HTB85, cell-based, BGB or cisplatin IC20 combos, synergistic combos for chromothripsis tumors (AID 1671453);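 note: cells exposed for 96 hours before readout; 0% = vehicle DMSO and 100% = high DMSO killing control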", "settings": "HTB85 osteosarcoma cells, drug combinations, stronger effect = higher value"}, "[9]": {"experiment": "growth inhibition, single agents and combos, CRL2098, cell-based, BGB or cisplatin IC20 combos, synergistic combos for chromothripsis tumors (AID 1671454);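 note: cells exposed for 96 h before readout; 0% = vehicle DMSO and 100% = killing by high DMSO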", "settings": "CRL2098 osteosarcoma cells, drug combinations, stronger effect = higher value"}, "[10]": {"experiment": "growth inhibition, single agents and combos, HD-MB03, cell-based, BGB or cisplatin IC20 combos, synergistic combos for chromothripsis tumors (AID 1671455; in the data active = inhibition above about 83%;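 note: 0% = vehicle DMSO and 100% = high DMSO as cytotoxic control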)", "settings": "HD-MB03 medulloblastoma cells, stronger effect = higher value"}, "[11]": {"experiment": "growth inhibition, single agents and combos, UWB1.289, cell-based, BGB or cisplatin combos, synergistic combos for chromothripsis tumors (AID 1671456);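 note: cells exposed to compound for four days; 0% = vehicle DMSO and 100% = killing by high DMSO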", "settings": "UWB1.289 ovarian carcinoma cells, stronger effect = higher value"}, "[12]": {"experiment": "growth inhibition, single agents and combos, LFS_MB_2R, cell-based, cisplatin combos, synergistic combos for chromothripsis tumors (AID 1671457);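 note: cells exposed to compound for four days before readout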", "settings": "LFS_MB_2R medulloblastoma cells, stronger effect = higher value"}, "[13]": {"experiment": "growth inhibition, MDA-MB-436, cell-based, BGB or cisplatin combos, synergistic combos for chromothripsis tumors (AID 1671458; call rule not given here;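 note: cells exposed for 96 hours; 0% = vehicle DMSO and 100% = killing by high DMSO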)", "settings": "MDA-MB-436 breast carcinoma growth inhibition, drug combinations, stronger effect = higher value"}, "[14]": {"experiment": "UWB1.289_BRCA1 ovarian cancer growth, cell-based, BGB or cisplatin combinations (AID 1671459)", "settings": "UWB1.289 BRCA1 ovarian carcinoma, drug combinations, stronger effect = higher value"}, "[15]": {"experiment": "drug combination toxicity in non-malignant astrocytes – cell-based, BGB or cisplatin IC20 combos, cytotoxicity control for chromothriptic childhood tumor combination screen (AID 1671460);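 note: cells exposed to compounds for 96 hours before viability readout; 0% = vehicle and 100% = killing control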", "settings": "Human astrocytes, viability inhibition, drug combinations, at 0.5 µM, stronger effect = higher value"}, "[16]": {"experiment": "BT084 cell growth, single and combined drugs, ICGC_MB145, cisplatin and BGB IC40 combos (AID 1671461);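 note: cells exposed to drugs for 96 hours; 0% = vehicle DMSO and 100% = high DMSO full killing control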", "settings": "BT084 medulloblastoma cells, drug combinations, stronger effect = higher value"}, "[17]": {"experiment": "RCMB18 cell growth, single agent and combined, cisplatin and BGB IC40 combos (AID 1671462);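 note: cells exposed to compound for four days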", "settings": "RCMB18 medulloblastoma cells, stronger effect = higher value"}, "[18]": {"experiment": "CRL1545 cell growth, single agent and combined, cisplatin and BGB IC20 combos (AID 1671464);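 note: cells exposed to compound for 96 hours before readout; 0% = vehicle DMSO and 100% = high DMSO killing control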", "settings": "CRL1545 osteosarcoma cells, stronger effect = higher value"}, "[19]": {"settings": "measured here: combination with BGB IC40, at 0.05 µM"}, "[20]": {"settings": "measured here: with BGB IC20 combination, at 0.5 µM"}, "[21]": {"settings": "measured here: with cisplatin IC20 combination, at 0.5 µM"}, "[22]": {"settings": "measured here: combination with cisplatin, at 0.5 µM"}, "[23]": {"settings": "measured here: combination with cisplatin, at 5 µM"}}, "note": "Inconclusive results are not listed. The source made the active and inactive calls. Cut-off read from the data, not from the text of the source, unless noted: active = inhibition above about 80%; inactive = the rest."}
{"compound": "C[C@]12CCCN1CC1=NNC(=O)c3cc(F)cc4[nH]c2c1c34", "values": [{"measurement": "AC50", "setting": "[1]", "result": "18.6 µM (active)"}, {"measurement": "outcome", "setting": "[2]", "result": "inactive"}, {"measurement": "outcome", "setting": "[3]", "result": "inactive"}, {"measurement": "inhibition", "setting": "[4]; at 0.5 µM, stronger effect = higher value", "result": "-13.4% (inactive)"}, {"measurement": "inhibition", "setting": "[4]; measured here: combination with BGB IC20, at 0.005 µM", "result": -16.8, "unit": "%"}, {"measurement": "inhibition", "setting": "[4]; measured here: combination with BGB IC40, at 0.005 µM", "result": -28.9, "unit": "%"}, {"measurement": "inhibition", "setting": "[4]; [19]", "result": -3.06, "unit": "%"}, {"measurement": "inhibition", "setting": "[4]; measured here: combination with cisplatin, at 0.5 µM, stronger effect = higher value", "result": -13.1, "unit": "%"}, {"measurement": "inhibition", "setting": "[4]; measured here: combination with cisplatin, at 5 µM, stronger effect = higher value", "result": -44.5, "unit": "%"}, {"measurement": "inhibition", "setting": "[5]; BGB combo, at 5 µM", "result": 6.78, "unit": "%"}, {"measurement": "inhibition", "setting": "[5]; at 0.5 µM", "result": "9.23% (inactive)"}, {"measurement": "inhibition", "setting": "[5]; cisplatin combo, at 5 µM", "result": 35.8, "unit": "%"}, {"measurement": "inhibition", "setting": "[5]; [20]", "result": 6.38, "unit": "%"}, {"measurement": "inhibition", "setting": "[5]; [21]", "result": -0.356, "unit": "%"}, {"measurement": "inhibition", "setting": "[5]; single agent, at 5 µM", "result": 20.9, "unit": "%"}, {"measurement": "inhibition", "setting": "[6]; BGB IC20 combo, at 0.005 µM", "result": -2.46, "unit": "%"}, {"measurement": "inhibition", "setting": "[6]; BGB IC40 combo, at 0.005 µM", "result": -21.8, "unit": "%"}, {"measurement": "inhibition", "setting": "[6]; BGB IC40 combo, at 0.05 µM", "result": -22.5, "unit": "%"}, {"measurement": "inhibition", "setting": "[6]; at 0.5 µM", "result": "-38.3% (inactive)"}, {"measurement": "inhibition", "setting": "[6]; cisplatin combo, at 0.05 µM", "result": -27.3, "unit": "%"}, {"measurement": "inhibition", "setting": "[6]; cisplatin combo, at 0.5 µM", "result": -41.3, "unit": "%"}, {"measurement": "inhibition", "setting": "[6]; cisplatin combo, at 5 µM", "result": -0.499, "unit": "%"}, {"measurement": "inhibition", "setting": "[6]; measured here: 5 uM single agent, at 5 µM", "result": -4.83, "unit": "%"}, {"measurement": "inhibition", "setting": "[7]; at 0.5 µM", "result": "-20.6% (inactive)"}, {"measurement": "inhibition", "setting": "[7]; [19]", "result": 7.39, "unit": "%"}, {"measurement": "inhibition", "setting": "[7]; [22]", "result": -14, "unit": "%"}, {"measurement": "inhibition", "setting": "[7]; [23]", "result": 1.25, "unit": "%"}, {"measurement": "inhibition", "setting": "[8]; at 0.5 µM", "result": "2.64% (inactive)"}, {"measurement": "inhibition", "setting": "[8]; measured here: with BGB IC20, at 0.5 µM", "result": -13.5, "unit": "%"}, {"measurement": "inhibition", "setting": "[8]; measured here: with BGB IC20, at 5 µM", "result": 4.08, "unit": "%"}, {"measurement": "inhibition", "setting": "[8]; measured here: with cisplatin IC20, at 0.5 µM", "result": 10.2, "unit": "%"}, {"measurement": "inhibition", "setting": "[8]; measured here: with cisplatin IC20, at 5 µM", "result": 21.1, "unit": "%"}, {"measurement": "inhibition", "setting": "[8]; single agent, at 5 µM", "result": 23.4, "unit": "%"}, {"measurement": "inhibition", "setting": "[9]; at 0.5 µM", "result": "-35.2% (inactive)"}, {"measurement": "inhibition", "setting": "[9]; measured here: combination with BGB at IC20, at 0.5 µM", "result": 1.29, "unit": "%"}, {"measurement": "inhibition", "setting": "[9]; measured here: combination with cisplatin at IC20, at 0.5 µM", "result": -26.6, "unit": "%"}, {"measurement": "inhibition", "setting": "[10]; at 0.5 µM", "result": "-2.5% (inactive)"}, {"measurement": "inhibition", "setting": "[10]; measured here: combo with BGB at IC20, at 0.5 µM", "result": -14.3, "unit": "%"}, {"measurement": "inhibition", "setting": "[10]; measured here: combo with cisplatin at IC20, at 0.5 µM", "result": 6.94, "unit": "%"}, {"measurement": "inhibition", "setting": "[11]; at 0.5 µM", "result": "-3.02% (inactive)"}, {"measurement": "inhibition", "setting": "[11]; measured here: inhibition with BGB combination, at 0.05 µM", "result": -15.4, "unit": "%"}, {"measurement": "inhibition", "setting": "[11]; measured here: inhibition with cisplatin combination, at 0.05 µM", "result": -2.14, "unit": "%"}, {"measurement": "inhibition", "setting": "[12]; at 0.5 µM", "result": "-20.2% (inactive)"}, {"measurement": "inhibition", "setting": "[12]; [22]", "result": -18.1, "unit": "%"}, {"measurement": "inhibition", "setting": "[12]; [23]", "result": -24.5, "unit": "%"}, {"measurement": "inhibition", "setting": "[13]; at 0.5 µM", "result": "3.1% (inactive)"}, {"measurement": "inhibition", "setting": "[13]; measured here: BGB combination, at 0.5 µM", "result": -13.3, "unit": "%"}, {"measurement": "inhibition", "setting": "[13]; measured here: BGB combination, at 5 µM", "result": -31.4, "unit": "%"}, {"measurement": "inhibition", "setting": "[13]; measured here: cisplatin combination, at 0.5 µM", "result": 5.47, "unit": "%"}, {"measurement": "inhibition", "setting": "[13]; measured here: cisplatin combination, at 5 µM", "result": 22.8, "unit": "%"}, {"measurement": "inhibition", "setting": "[14]; BGB combination, concentration series, at 5 µM", "result": -3.19, "unit": "%"}, {"measurement": "inhibition", "setting": "[14]; at 0.5 µM", "result": "2.39% (inactive)"}, {"measurement": "inhibition", "setting": "[14]; cisplatin combination, concentration series, at 5 µM", "result": 5.42, "unit": "%"}, {"measurement": "inhibition", "setting": "[15]", "result": "14.9% (inactive)"}, {"measurement": "inhibition", "setting": "[15]; measured here: combo with BGB IC20", "result": 12, "unit": "%"}, {"measurement": "inhibition", "setting": "[15]; measured here: combo with cisplatin IC20", "result": 13.1, "unit": "%"}, {"measurement": "inhibition", "setting": "[16]; at 0.5 µM", "result": "-23% (inactive)"}, {"measurement": "inhibition", "setting": "[16]; cisplatin combination, at 0.5 µM", "result": -25.6, "unit": "%"}, {"measurement": "inhibition", "setting": "[16]; cisplatin combination, at 5 µM", "result": -25.6, "unit": "%"}, {"measurement": "inhibition", "setting": "[16]; measured here: BGB IC40 combination 0.05 uM, at 0.05 µM", "result": -29, "unit": "%"}, {"measurement": "inhibition", "setting": "[16]; single agent, at 5 µM", "result": -12.6, "unit": "%"}, {"measurement": "inhibition", "setting": "[17]; at 0.5 µM", "result": "-18.5% (inactive)"}, {"measurement": "inhibition", "setting": "[17]; cisplatin combo, at 5 µM", "result": 3.33, "unit": "%"}, {"measurement": "inhibition", "setting": "[17]; measured here: BGB IC40 combination, at 0.05 µM", "result": -15.1, "unit": "%"}, {"measurement": "inhibition", "setting": "[17]; [22]", "result": -6.38, "unit": "%"}, {"measurement": "inhibition", "setting": "[17]; single agent, at 5 µM", "result": -28.1, "unit": "%"}, {"measurement": "inhibition", "setting": "[18]; at 0.5 µM", "result": "7.98% (inactive)"}, {"measurement": "inhibition", "setting": "[18]; [20]", "result": -8.07, "unit": "%"}, {"measurement": "inhibition", "setting": "[18]; [21]", "result": 16, "unit": "%"}, {"measurement": "inhibition", "setting": "[18]; single agent, at 0.05 µM", "result": 13.9, "unit": "%"}, {"measurement": "inhibition", "setting": "[18]; single agent, at 5 µM", "result": 35, "unit": "%"}]}
